Shown are actives, neighbours in structure and some others; about 2.8% of the full set was active somewhere.
KDM5B inh – KDM5B demethylase inhibition; KDM5B demethylase, FDH-coupled NADH fluorescence (FDH is formaldehyde dehydrogenase); Potency, µM (series often up to 57.7 µM), actives largely listed as inhibitors; 2.6% of 220,000 active; AID 1347165; active = well fitted inhibition curve with a large enough effect; inconclusive = small, poorly fitted or top-dose-only effect; inactive = no such curve, though single readings can be large or run the other way; also: nearly all actives have a fitted effect of over 70% in size
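Inhibition is measured as reduced NADH fluorescence generation from FDH coupling to formaldehyde release. Truncated KDM5BΔAP at 200 nM final acts on H3K4me3 peptide (12.5 µM in substrate mix) in pH 7.5 HEPES buffer with Tween-20, 30 min, room temperature.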
IP6K1 inhibitor – IP6K1 kinase inhibition. IP6K1 kinase, ADP-Glo luminescence, 2 h; hits give low values. activity change, % (series mostly up to about 58 µM). 0.81% of 140,000 active. AID 1645851; in the data active = activity change below about -25%
Target sequence (Q92551 whole entry, looked up): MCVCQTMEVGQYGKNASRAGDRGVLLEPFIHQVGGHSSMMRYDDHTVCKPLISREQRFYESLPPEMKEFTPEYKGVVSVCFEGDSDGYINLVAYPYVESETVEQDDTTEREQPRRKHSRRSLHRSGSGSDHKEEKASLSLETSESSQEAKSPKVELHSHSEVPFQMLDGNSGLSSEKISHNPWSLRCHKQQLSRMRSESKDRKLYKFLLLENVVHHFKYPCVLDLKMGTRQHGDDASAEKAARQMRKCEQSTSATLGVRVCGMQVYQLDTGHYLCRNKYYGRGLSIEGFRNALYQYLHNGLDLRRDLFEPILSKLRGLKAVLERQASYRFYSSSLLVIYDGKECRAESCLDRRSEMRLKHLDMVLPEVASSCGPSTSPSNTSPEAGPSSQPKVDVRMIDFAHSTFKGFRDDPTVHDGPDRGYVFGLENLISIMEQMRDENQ
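ADP-Glo luminescence measures ADP made by human IP6K1 during a 2 h RT reaction with ATP/IP6 (mix at 1.3 mM/130 uM); top library doses 57.5 and 19.1 uM final.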
A number is an active result.

What do the screens show for `COc1ccc(CC(=O)N2CCc3cc(OC)c(OC)cc3C2COc2ccc(F)cc2)cc1` (stereo not drawn)?
KDM5B inh: inactive; IP6K1 inhibitor: inactive

How did Cc1cc(C)c(NC(=O)Cn2c(=O)n(Cc3ccccc3)c(=O)c3c(C)c(C(=O)N(C)C)sc32)c(C)c1 do in these assays?
KDM5B inh: inactive; IP6K1 inhibitor: inactive

Results for CN1CC2(CCCN(Cc3cc4ccccc4o3)C2)OC1=O (stereo not drawn) ?
KDM5B inh: inactive; IP6K1 inhibitor: inactive

What do the screens show for `Fc1ccc2nc([C@H]3CCN(Cc4ncc[nH]4)C3)[nH]c2c1`?
KDM5B inh: 28µM; IP6K1 inhibitor: inactive

What do the screens show for `Cc1ccc(-n2nc(-c3c(C)nc4scc(CC(=O)NC(C)C)n4c3=O)cc2C)cc1`?
KDM5B inh: inconclusive; IP6K1 inhibitor: inactive

How did Cc1ccccc1-n1c(C)nnc1SCC(=O)Nc1c(C#N)c(C)c(C)n1Cc1ccccc1 do in these assays?
KDM5B inh: inactive

Results for O=C(Nc1cccc(C(F)(F)F)c1)c1nc2c(o1)CCN(Cc1ccccc1F)CC2 ?
KDM5B inh: inconclusive; IP6K1 inhibitor: inactive

Results for c1ccc(Oc2ccc(Nc3ncc(-c4cncnc4)c4c3OCC4)cc2)cc1 ?
KDM5B inh: inconclusive; IP6K1 inhibitor: inactive

What do the screens show for `CCOc1ccc(CC(=O)N2CCC[C@H]2c2nc(-c3ccc(C)cc3)no2)cc1`?
KDM5B inh: inactive; IP6K1 inhibitor: inactive

What do the screens show for `Cc1ccc(-c2noc(-c3cccn3CC(=O)N3CCc4ccccc43)n2)cc1`?
KDM5B inh: inactive

How did O=C(NC1CC1)c1ccc2nnc(-c3ccc(F)cc3)n2c1 do in these assays?
KDM5B inh: 126µM; IP6K1 inhibitor: inactive

What do the screens show for `c1ccc(-n2cc(CN3CCCCC3c3ccccn3)nn2)cc1` (stereo not drawn)?
KDM5B inh: 28µM; IP6K1 inhibitor: inactive

Results for COC(=O)C1=C(CS(=O)(=O)c2ccc(C(C)(C)C)cc2)NC(=O)NC1c1ccc(O)cc1 (stereo not drawn) ?
KDM5B inh: inactive

How did CCN(CC)c1ccc(CNC(=O)c2ccc3c(c2)n(C)c(=O)c2ccnn23)cc1 do in these assays?
KDM5B inh: inconclusive; IP6K1 inhibitor: inactive

What do the screens show for `CN(C)c1cccc(NC(=O)Cc2c[nH]c3ncc(-c4ccccc4)cc23)c1`?
KDM5B inh: inconclusive; IP6K1 inhibitor: inactive

Results for CN1CCN(CCNC(=O)c2cc(-c3ccccc3)cn2C)CC1 ?
KDM5B inh: inactive; IP6K1 inhibitor: inactive

What do the screens show for `COCC1CN(C)CC12CCN(Cc1cnn(C(C)C)c1)CC2` (stereo not drawn)?
KDM5B inh: inconclusive; IP6K1 inhibitor: inactive

What do the screens show for `CC(C)(C)c1nc(C(=O)NCc2cccnc2)n2ccncc12`?
KDM5B inh: 100µM; IP6K1 inhibitor: inactive

What do the screens show for `COc1cc2c(cc1OC)C(=O)C(Sc1nnc(-c3ccccc3F)o1)C2` (stereo not drawn)?
KDM5B inh: inactive

Results for O=C(c1nc(-c2ccc(F)cc2)c2ccccn12)N1CCN(c2ncccn2)CC1 ?
KDM5B inh: 28µM; IP6K1 inhibitor: inactive

How did COc1ccc2nc([C@H]3CCN(C4CCN(C)CC4)C3)[nH]c2c1 do in these assays?
KDM5B inh: inconclusive; IP6K1 inhibitor: inactive

How did O=C(N1CCCCC1)C1(CCO)CC12CCOCC2 (stereo not drawn) do in these assays?
KDM5B inh: inactive; IP6K1 inhibitor: inactive

How did CSCCNC(=O)C1CCCN1c1nc2ncccc2o1 (stereo not drawn) do in these assays?
KDM5B inh: inconclusive; IP6K1 inhibitor: inactive

What do the screens show for `FC(F)(F)c1ccccc1-c1cc(-c2cccnc2)c2cncn2c1`?
KDM5B inh: inconclusive; IP6K1 inhibitor: inactive

How did CCN1c2cc(C(=O)Nc3cccc(Br)c3)ccc2C(=O)N2CCCCCC21 (stereo not drawn) do in these assays?
KDM5B inh: inconclusive; IP6K1 inhibitor: inactive

How did CCOC(=O)c1ccccc1NC1(c2ccc(OC)cc2)C(=O)c2ccccc2C1=O do in these assays?
KDM5B inh: inactive; IP6K1 inhibitor: inactive

Results for COc1ccc2nc([C@H]3CCN(Cc4ccncc4)C3)[nH]c2c1 ?
KDM5B inh: 35µM; IP6K1 inhibitor: inactive

What do the screens show for `COc1ccc(-c2ccc3nnc(CNC(=O)CNC(=O)c4ccccc4)n3n2)cc1`?
KDM5B inh: 28µM; IP6K1 inhibitor: inactive

How did Cc1cccc(OCC(=O)NCc2nnc3ccc(-c4ccc(F)cc4)nn23)c1 do in these assays?
KDM5B inh: 35.5µM; IP6K1 inhibitor: inactive

What do the screens show for `Cc1cc(=O)c(C(=O)OCCOc2ccccc2)nn1-c1cccc(C(F)(F)F)c1`?
KDM5B inh: inactive

What do the screens show for `O=C(Nc1ccccc1O)c1cc(S(=O)(=O)N2CCCC2)ccc1Cl`?
KDM5B inh: inactive; IP6K1 inhibitor: inactive

Assay outcomes from PubChem.
